Laboratory results published in PubChem BioAssay AID720504 (National Center for Advancing Translational Sciences (NCATS), 2013).
Screen size: about 360,000 compounds; about 10,000 (2.8%) were called active. Roughly 4% stayed inconclusive and do not appear here. For the sample, actives were picked, then their nearest neighbours and some compounds at random. Values without a mark were called inactive. Calls follow the shape of the dose curve; as a rule, active = well fitted inhibition curve with a large enough effect; inconclusive = small, poorly fitted or top-dose-only effect; inactive = flat fitted curve, though single readings scatter.

Biological target: Serine/threonine-protein kinase PLK1 (Homo sapiens) (UniProt P53350)
Test: qHTS for Inhibitors of PLK1-PDB (polo-like kinase 1 - polo-box domain): Primary Screen; also: nearly all actives have a fitted effect of over 65% in size; as to max response, negative = inhibition: series mostly up to about 57 µM
Details: Plk1 PBD binding of FITC phosphopeptide, fluorescence polarization
% is scaled to controls: 0 for no effect and ±100 for the full control effect; potency is read from the fitted curve at half-maximal effect.

Chain of Serine/threonine-protein kinase PLK1 (Homo sapiens) (P53350 whole entry, looked up, the tested form may be a part): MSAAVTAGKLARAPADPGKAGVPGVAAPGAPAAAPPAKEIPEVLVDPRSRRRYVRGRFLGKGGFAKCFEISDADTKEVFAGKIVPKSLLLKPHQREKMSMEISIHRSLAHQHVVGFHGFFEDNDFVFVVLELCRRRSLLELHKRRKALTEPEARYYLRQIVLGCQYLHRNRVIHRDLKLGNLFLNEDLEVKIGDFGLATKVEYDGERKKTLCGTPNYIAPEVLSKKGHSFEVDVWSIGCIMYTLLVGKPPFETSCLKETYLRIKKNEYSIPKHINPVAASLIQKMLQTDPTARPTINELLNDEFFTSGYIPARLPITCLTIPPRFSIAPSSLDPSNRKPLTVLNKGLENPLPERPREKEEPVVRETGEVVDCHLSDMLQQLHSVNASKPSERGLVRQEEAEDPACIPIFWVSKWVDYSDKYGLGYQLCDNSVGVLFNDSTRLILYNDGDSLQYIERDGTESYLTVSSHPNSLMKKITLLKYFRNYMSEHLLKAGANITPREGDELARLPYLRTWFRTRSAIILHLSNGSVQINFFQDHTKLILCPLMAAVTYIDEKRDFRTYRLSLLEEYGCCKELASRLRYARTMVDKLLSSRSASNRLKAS

Row | Structure (SMILES) | max response, negative = inhibition | Potency
1 | O=C(/C=C/[C@H]1O[C@@H](n2ccc(=O)[nH]c2=O)[C@H](O)[C@@H]1O)NCc1ccccn1 | 0.76% | –
2 | O=C(O)CCn1cc(/C=C/C(=O)c2ccc(Cl)cc2)c(-c2cccc(Br)c2)n1 | – | 21.2 µM (active)
3 | CCS(=O)(=O)C1=NSC2=NC(=O)/C(=C\c3ccc(OS(=O)(=O)c4ccccc4)cc3)C(=N)N21 | – | 29.9 µM (active)
4 | COc1cccc(/C=C2\SC(=S)N(CCCC(=O)N3CCOCC3)C2=O)c1 | -2.08% | –
5 | COc1ccc(S(=O)(=O)N2CCOCC2)c(C)c1C | -1.42% | –
6 | CSc1ncnc2c1ncn2CCCNCc1cccs1 | -6.17% | –
7 | Cc1noc(C)c1CCC(=O)N1CCCC(CO)(Cc2ccccc2)C1 (stereo unspecified) | -15.4% | –
8 | CCc1nc2c(OCCOc3ccccc3)cccn2c1N(C)C(=O)c1ccc(OC)cc1 | -8.42% | –
9 | Cc1cc(Br)ccc1NC(=O)CCCOc1cc(=O)n(C)c2ccccc12 | -7.55% | –
10 | CCCCNC(=O)OC1CC2CC1[C@H]1CCCCN1C2=O (stereo partly specified) | -1.73% | –
11 | COc1ccc(NC(=O)CCCOc2ccc(C(C)=O)cc2)cc1S(=O)(=O)N1CCCCC1 | 2.7% | –
12 | COc1cc(/C=C/C(=O)Nc2ccc(OC)c(S(=O)(=O)N3CCOCC3)c2)ccc1OCC#N | -0.928% | –
13 | CSc1ccc(CNC(=O)C2(C)CCCN2C)cc1 (stereo unspecified) | -4.46% | –
14 | COc1cccc(NC(=O)c2nn(C34CC5CC(CC(C5)C3)C4)cc2[N+](=O)[O-])c1 | 1.45% | –
15 | CC1CCCC(NC(=O)COC(=O)c2ccccc2C(=O)N(C)C2CCCCC2)C1C (stereo unspecified) | -13.1% | –
16 | CC1(C(=O)NS(=O)(=O)c2cccc(OC(F)F)c2)CCN1C(=O)COc1ccc(Cl)cc1 (stereo unspecified) | 3.32% | –
17 | CCOC(=O)c1sc(=S)n(-c2cccc(OC)c2)c1N | – | 14.1 µM (active)
18 | c1ccc(-n2nc3ccccc3n2)cc1 | – | 29.9 µM (active)
19 | CCN(C(=O)CN1CCN(Cc2ccccc2)CC1)c1c(N)n(Cc2ccccc2)c(=O)[nH]c1=O | – | 23.8 µM (active)
20 | CCc1nc2ccc(C(=O)Nc3cc(-c4ccccc4)ccc3OC)cn2c1N(CC)CC(=O)N(C)C | -4.06% | –
21 | Cc1ccc(S(=O)(=O)CC(=O)Nc2sc(C)c(C)c2C(N)=O)cc1 | -9.45% | –

Row | Structure (SMILES) | max response, negative = inhibition | Potency
22 | OC[C@@H]1CN(Cc2cccs2)C[C@H](n2cnc3c(Nc4ccccc4)ncnc32)O1 | -1.6% | –
23 | CCCCC(=O)NNC(=S)NC(=O)C(c1ccccc1)c1ccccc1 | – | 26.7 µM (active)
24 | COc1cc(C(=O)CCc2ccc3c(c2)OCO3)cc(OC)c1OC | -9.68% | –
25 | COc1ccc(CNC(=O)CCn2cccc2)cc1 | 1.6% | –
26 | O=C(c1cc(-c2ccc(Cl)cc2)on1)N1CCN(c2ccccc2)CC1 | -5.98% | –
27 | CN1CCn2cnc(C(=O)NCC(=O)OC(C)(C)C)c2C1=O | -1.56% | –
28 | COCC(C)NC(=O)c1ccc(Cl)c(Cl)c1 (stereo unspecified) | -9.11% | –
29 | N#Cc1c(N)sc2c1CCN(C(=O)OCc1ccccc1)C2 | – | 23.8 µM (active)
30 | Cc1noc(C)c1S(=O)(=O)N(C)C[C@H]1OCCCC[C@@H](C)Oc2ccc(NC(=O)CCCN(C)C)cc2C(=O)N([C@H](C)CO)C[C@@H]1C | -12.6% | –
31 | Cn1c(=O)oc2cc(S(=O)(=O)NCCC(=O)NCc3ccccc3Cl)ccc21 | – | 23.8 µM (active)
32 | O=C(CSC1=NCCS1)Nc1nc(-c2ccccc2)cs1 | -11.4% | –
33 | O=C(O)c1ccccc1NC(=O)c1ccccc1-c1ccccc1C(=O)O | -6.65% | –
34 | COc1ccc2[nH]cc(CCN3C(=O)c4ccc(C(=O)O)cc4C3=O)c2c1 | -13.3% | –
35 | CCN1/C(=C/C(=S)Nc2ccccc2)Sc2ccccc21 | – | 21.2 µM (active)
36 | COc1ccc(C2CC(c3cccs3)=NN2C(=O)CCC(=O)O)cc1OC (stereo unspecified) | – | 23.8 µM (active)
37 | Cc1ccccc1S(=O)(=O)NC(=O)C1(C)CCN1C(=O)C1(c2ccccc2)CCCC1 (stereo unspecified) | 2.57% | –
38 | CCc1cccc(C)c1NC(=O)CSc1nnc(-c2ccco2)n1N | -0.459% | –
39 | CCOC1=C2[C@H]([C@H]3C(=O)N(c4ccccc4)C(=O)[C@H]3C1)[C@@H](c1ccccc1)N(S(=O)(=O)c1ccc(C)cc1)[C@H]2c1ccccc1 | 1.42% | –
40 | COc1ccc(-n2nc(C(=O)NCC(=O)N3CCCCCC3)c3ccccc3c2=O)cc1Cl | 4.93% | –
41 | CCN1C(=O)N[C@@H](c2ccccc2)C(C(=O)OC)=C1C | -12.3% | –
42 | O=C(CC(Cc1ccccc1)C(=O)O)NCCc1ccc2c(c1)OCO2 (stereo unspecified) | -0.693% | –

Row | Structure (SMILES) | max response, negative = inhibition | Potency
43 | CCOC(=O)C1CCN(C(=O)c2ccc3c(=O)n4nc(Nc5ccccc5CC)sc4nc3c2)CC1 | -1.87% | –
44 | Cc1ccccc1C1=N/C(=C/c2cccnc2)C(=O)O1 | -12.6% | –
45 | S=c1[nH]nc(Nc2ccccc2)s1 | – | 23.8 µM (active)
46 | CC1(C(=O)NS(=O)(=O)c2ccc3ccccc3c2)CCN1C(=O)C1(c2ccc(Cl)cc2)CCC1 (stereo unspecified) | – | 42.3 µM (active)
47 | COc1ccc(C=C2CCC3C(CCCC34OCCO4)C2=O)cc1 (stereo unspecified) | -14.1% | –
48 | CCOC(=O)[C@]12CCC=C1N(Cc1ccccc1)C(=O)[C@H](CC(=O)N1CCCC1)C2 | -1.56% | –
49 | COCOCCn1cc(CN2CCS(=O)(=O)N(Cc3ccc(-c4ccc(OC)cc4)cc3)C(CC(C)C)C2=O)nn1 (stereo unspecified) | -17% | –
50 | CC(=O)OC[C@@H]1CN(Cc2ccccc2)C[C@H](n2cnc3c(NCc4ccco4)ncnc32)O1 | 1.29% | –
51 | CC(C)OC(=O)CC(=O)CC(O)c1cccc([N+](=O)[O-])c1 (stereo unspecified) | -7.74% | –
52 | CSc1ccc(CN2CCC2(C)C(=O)Nc2ccc(C)c(O)c2)cc1 (stereo unspecified) | 4.93% | –
53 | CCNC(=O)C1(C)CCN(C(=O)c2ccccc2)C1 (stereo unspecified) | -1.07% | –
54 | COc1cc(NC(=O)c2cc(-c3ccc(F)cc3OC(C)C)n[nH]2)cc(OC)c1OC | -10.2% | –
55 | COc1ccc(NC(=O)C2(C)Cc3c(-c4cccc(NC(C)=O)c4)ccnc3O2)cc1OC (stereo unspecified) | -12.3% | –
56 | O=C(CCN1CCN(C/C=C/c2ccccc2)CC1)Nc1ccccc1Cl | -3.16% | –
57 | O=C(c1cc(S(=O)(=O)N2CCOCC2)ccc1Cl)N1CCOCC1 | -9.46% | –
58 | CC1C(=O)N(Cc2cn(Cc3ccco3)nn2)CCS(=O)(=O)N1Cc1ccc(-c2cccc(CO)c2)cc1 (stereo unspecified) | -3.83% | –
59 | CCCCn1nnnc1C(c1cccc(OC)c1OC)N1CCN(C/C=C/c2ccccc2)CC1 (stereo unspecified) | -4.93% | –
60 | CCc1nc2c(OCCOc3ccc(F)cc3)cccn2c1N(C)C(=O)c1ccccc1F | -3.7% | –
61 | CCCNC(=O)C1(C)CCN1C(=O)Cc1ccc(-c2ccccc2)cc1 (stereo unspecified) | -9.86% | –
62 | Cc1cc(NC(=O)CSC2=NS(=O)(=O)c3cc(Cl)ccc3N2)no1 | -2.92% | –
63 | CCc1nc2c(OCC(=O)C(C)(C)C)cccn2c1N(C)C(=O)c1ccccc1F | -11% | –

Row | Structure (SMILES) | max response, negative = inhibition | Potency
64 | COc1ccc(C(=O)N2CCCCC2c2cc(C(=O)Nc3ccc(F)c(Cl)c3)no2)cc1 (stereo unspecified) | -10.1% | –
65 | Cc1ccc(CSc2nsc(C)c2C#N)cc1 | – | 15 µM (active)
66 | COc1ccc(-c2ccc(CN3C(CC(C)C)C(=O)N(Cc4cn(CC5CCCCC5)nn4)CCS3(=O)=O)cc2)cn1 (stereo unspecified) | -1.42% | –
67 | O=C(C[n+]1ccccc1)N/N=C/c1ccc(O)cc1 | – | 26.7 µM (active)
68 | COc1ccc(NC(=O)C2C3CCC(O3)C2C(=O)O)cc1OC (stereo unspecified) | 4.35% | –
69 | COCC1CCCCN1C(=O)c1cc(COc2ccc(C)c(C)c2)on1 (stereo unspecified) | 3.28% | –
70 | O=C(Nc1nsc(-c2ccccc2)n1)c1ccncc1 | 0.306% | –
71 | C[C@H]1CN([C@@H](C)CO)C(=O)CCCn2nncc2CO[C@@H]1CN(C)S(=O)(=O)c1cccc(C#N)c1 | -7.11% | –
72 | C[C@@H]1CN([C@H](C)CO)C(=O)c2cc(Br)cnc2O[C@@H]1CN(C)Cc1cncnc1 | -13.8% | –
73 | COc1cc(NC(=O)CSC(=S)N2CCCC2)c(OC)cc1Cl | -15.5% | –
74 | O=C(CSc1nc2[nH]ncc2c(=O)[nH]1)Nc1ccc(F)cc1 | -1.42% | –
75 | Cc1nn(CC(=O)N2CCCCC2)c(=O)c2nn(-c3ccccc3)c(C)c12 | -14.5% | –
76 | O=C(NCc1ccccc1)C1CNCC(C(=O)NCc2ccccc2)C1 (stereo unspecified) | 1.25% | –
77 | Cc1[nH]c2ccccc2c1C(=O)CN1CC(C)CC(C)C1 (stereo unspecified) | -9.93% | –
78 | O[C@H]1C[C@H](c2ccc(Cl)cc2)N(Cc2cccs2)C[C@@H]1n1cc(C2CC2)nn1 | -4.6% | –
79 | CCN(CC)S(=O)(=O)c1cccc(-c2n[nH]c(=S)n2/N=C/c2ccc(C(=O)OC)cc2)c1 | – | 10.6 µM (active)
80 | CC1CCN(C(=S)NC(=O)c2ccccc2Br)CC1 | -2.34% | –
81 | O=C(COC(=O)/C=C/c1ccc(Cl)cc1)NC1CCS(=O)(=O)C1 (stereo unspecified) | 3.25% | –
